Reference: PubChem BioAssay AID504332 (National Center for Advancing Translational Sciences (NCATS), 2011)
In all, about 350,000 compounds went through this assay and about 31,000 (8.9%) were called active. Inconclusive results (about 15%) are left out. The entries come from a sample that favours actives as a whole. Where a call stands in place of a potency, no number is given. Unmarked numbers belong to inactive results. Calls come from the whole dose curve; as a rule, active = well fitted inhibition curve with a large enough effect; inconclusive = small, poorly fitted or top-dose-only effect; inactive = no such curve, though single readings can be large or run the other way.
Note: nearly all actives have a fitted effect of over 75% in size.
Potency is the fitted concentration of half-maximal effect.

These compounds were tested against Histone-lysine N-methyltransferase EHMT2 (Homo sapiens) (UniProt Q96KQ7) (assay: qHTS Assay for Inhibitors of Histone Lysine Methyltransferase G9a). Conditions: G9a H3K9 monomethylation, AlphaScreen, 2 h; series mostly up to 59 µM.
Histone-lysine N-methyltransferase EHMT2 (Homo sapiens), sequence (Q96KQ7 913-1193 limits assumed): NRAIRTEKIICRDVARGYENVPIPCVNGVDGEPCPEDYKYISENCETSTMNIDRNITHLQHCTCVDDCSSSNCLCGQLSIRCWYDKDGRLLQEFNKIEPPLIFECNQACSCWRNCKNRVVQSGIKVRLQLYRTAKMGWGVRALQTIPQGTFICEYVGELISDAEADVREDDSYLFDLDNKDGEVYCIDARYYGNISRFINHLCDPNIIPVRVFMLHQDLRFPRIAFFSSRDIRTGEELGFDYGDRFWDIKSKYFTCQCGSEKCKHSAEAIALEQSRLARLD
Method in brief: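 G9a (20 nM) preincubated 15 min RT with compounds, then 500 nM biotinylated H3K9 peptide and 20 uM SAM added; 2 h RT reaction. Monomethyl-H3K9 product detected by AlphaScreen with anti-H3K9me1 antibody, streptavidin donor and anti-rabbit IgG acceptor beads.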
With `O=c1cc2nc(-c3ccccc3)nc(SCCOc3ccc(Cl)cc3)n2[nH]1` the Potency was “inactive”.
For `CCOc1ccc(NC(=O)C(=O)NCCc2csc3nc(-c4ccccc4F)nn23)cc1`, the Potency was “inactive”.
In the case of `COc1ccc(NC(=O)CSc2nnc(-c3ccccc3F)n2C2CC2)cc1S(N)(=O)=O`, the Potency is reported as 44.7 µM (active).
For `O=C(OCN1C(=O)c2ccccc2C1=O)/C(=C\c1ccco1)NC(=O)c1ccccc1`, the Potency was “inactive”.
With `CCc1nnc(NC(=O)Cc2cccs2)s1` the Potency was “inactive”.
`CCN(CC)S(=O)(=O)c1ccc2c(c1)N(CC(=O)NCc1ccccc1)C(=O)CS2` was tested, and the Potency was “inactive”.
For `CC1CCCN(c2nc3c(S(=O)(=O)c4ccc(C(C)C)cc4)nnn3c3ccsc23)C1` (stereo not drawn), the Potency was “inactive”.
`O=C(Nc1nc(-c2ccco2)c(-c2ccco2)s1)c1ccco1` showed an activity, negative = inhibition of 16.3% [at 2.33 µM].
With `Cc1cc(C)c(OCCN2CC(C)OC(C)C2)c(Br)c1` (stereo not drawn) the Potency was 8.91 µM (active).
`O=C1N[C@@H](Cc2ccccc2)C(=O)N2[C@H]1C[C@]1(Br)c3ccccc3N(S(=O)(=O)c3ccccc3)[C@H]21` was tested, and the activity, negative = inhibition was 7.4% [at 2.33 µM].
`CCCCn1c(SCC(=O)NCCc2ccc(OC)c(OC)c2)nc2c1c(=O)n(C)c(=O)n2C` was tested, and the Potency was “inactive”.
For `Cc1ccc(C)c(N2CCN(C(=O)CCc3c(C)nc4c(c3C)c(=O)n(C)c(=O)n4C)CC2)c1`, the Potency was “inactive”.
With `COc1ccccc1C(=O)COC(=O)CSCC(=O)Nc1cc(C)on1` the Potency was “inactive”.
For `CCCCN(C)CCCNC(=O)CN1N=C(c2ccc(OC)cc2)CCC1=O`, the Potency was “inactive”.
For `CC(C)OCCCNc1nc2c(c(=O)n(Cc3ccccc3F)c(=O)n2C)n1C`, the Potency was 22.4 µM (active).
For `Cc1ccc(S(=O)(=O)NCc2nc3nc(C)cc(C)n3n2)cc1`, the Potency was “inactive”.
`COc1ccc(NC(=O)Cn2c(-c3ccc(OC)cc3)cn(-c3ccc(C)cc3)c2=O)cc1` was tested, and the activity, negative = inhibition was -31.1% [at 12.7 µM].
`O=S(=O)(Nc1ccc2nc(-c3ccco3)[nH]c2c1)c1ccccc1` was tested, and the Potency was 31.6 µM (active).
For `Cc1cccc(NC(=O)c2ccc(F)c(S(=O)(=O)N(C)C3CCCCC3)c2)c1`, the Potency was “inactive”.
In the case of `COc1cc([N+](=O)[O-])ccc1NC(=O)CN1CCCC1`, the Potency is reported as “inactive”.
In the case of `COc1ccc(CNc2ncnc3ccccc23)cc1`, the activity, negative = inhibition is reported as 7.39% [at 102 µM].
In the case of `CC(NCc1cccs1)C(=O)Nc1cc(Cl)cc(Cl)c1` (stereo not drawn), the Potency is reported as 5.01 µM (active).
In the case of `O=C(CCn1nnnc1CN1CCOCC1)N1CCC(c2ccccc2Cl)C1` (stereo not drawn), the Potency is reported as “inactive”.
For `Cc1cc(C2=NNC(=Nc3ccc(S(=O)(=O)N4CCOCC4)cc3)SC2)c(C)n1CC1CCCO1` (stereo not drawn), the Potency was 7.94 µM (active).
For `Cc1cccn2c(=O)c(C=O)c(Nc3ccc(S(N)(=O)=O)cc3)nc12`, the Potency was “inactive”.
`O=C(COC(=O)c1ccccc1)c1ccc2c(c1)OCCO2` was tested, and the Potency was “inactive”.
In the case of `CCc1ccccc1NC(=O)CSc1nnc(-c2ccccc2)c(-c2ccccc2)n1`, the Potency is reported as “inactive”.
With `COc1cccc(-c2nc(CS(=O)CC(=O)NCc3ccc(F)cc3)c(C)o2)c1` (stereo not drawn) the Potency was “inactive”.
In the case of `CC1=CC2=NC(=O)/C(=C/c3coc4ccccc4c3=O)C(=N)N2O1`, the Potency is reported as 44.7 µM (active).
`COc1cc(C(=O)N2CCN(C)CC2)cc(OC)c1OC` was tested, and the activity, negative = inhibition was -4.42% [at 102 µM].
With `O=C(c1ccccc1)c1ccc(OC(=O)N2CCCC2)cc1` the Potency was “inactive”.
`COc1cccc(N2CCN(C(=O)CCCCCn3c(=O)[nH]c4ccccc4c3=O)CC2)c1` was tested, and the Potency was “inactive”.
In the case of `CCC1C(=O)NCCN1C(=O)c1ccc2nc(Cc3ccc(OC)cc3)oc2c1` (stereo not drawn), the Potency is reported as “inactive”.
For `COc1ccc(CNC(=O)c2cc(C(=O)C3CC3)c[nH]2)cc1`, the Potency was “inactive”.
For `O=[N+]([O-])c1cc([N+](=O)[O-])c2cccnc2c1O`, the Potency was 31.6 µM (active).
With `CCOc1ccc(OCC)c(Nc2nc3ccccc3n3nnnc23)c1` the Potency was “inactive”.
`Cc1cccc(Cn2cnc3c(N)c(C)c(C)cc32)c1` was tested, and the Potency was 44.7 µM (active).
With `Cc1cccc2nc(-c3ccc(Cl)s3)c(Nc3ccc4c(c3)OCCO4)n12` the Potency was 10 µM (active).
For `Cc1ccc(NC(=O)CSc2nc3c([nH]c4ccccc43)c(=O)n2-c2ccccc2)cc1Cl`, the Potency was “inactive”.
`COc1cc(C(=O)Nc2ccc(OCc3cc(=O)n4cc(C)sc4n3)cc2)cc(OC)c1OC` was tested, and the Potency was “inactive”.
`O=C(NCCc1c[nH]c2ccccc12)c1cc2ccccc2oc1=O` gave an activity, negative = inhibition of -44.1% [at 102 µM].
`CCc1nc2cccnc2n1-c1ccc(C(=O)O)cc1` was tested, and the Potency was 35.5 µM (active).
With `O=C(O)Cc1sc(-c2ccccc2)nc1-c1cccs1` the Potency was “inactive”.
For `O=C(NNC(=S)NC(=O)c1cn(-c2ccccc2)nc1-c1ccccc1)c1ccncc1`, the Potency was 25.1 µM (active).
`Cn1c(=O)n(C)c2cc(S(=O)(=O)Nc3ccc(F)cc3)ccc21` was tested, and the Potency was “inactive”.
For `S=c1[nH]nc(NCCc2ccccc2)s1`, the Potency was 0.316 µM (active).
With `COc1ccc(CCNc2nc(-c3ccc(Cl)cc3)cc(C(F)(F)F)n2)cc1OC` the Potency was “inactive”.
`CC(C)N(Cc1nnc(-c2ccc(Cl)cc2)o1)C(=O)C1=COCCO1` was tested, and the activity, negative = inhibition was -1.89% [at 102 µM].
In the case of `CCN(CC(=O)Nc1c(F)cccc1F)C(=O)c1ccc(Sc2nncn2C)c([N+](=O)[O-])c1`, the Potency is reported as “inactive”.
With `CCn1ccnc1CN1CCCC(C(=O)c2ccc3c4c(cccc24)CC3)C1` (stereo not drawn) the Potency was 35.5 µM (active).
With `CNC(=O)NC(=O)CSc1nnc(-c2ccc(F)cc2)n1CC1CCCO1` (stereo not drawn) the Potency was “inactive”.
`Cc1cccc(NC(=O)CN2C(=O)c3ccccc3C2=O)c1C` was tested, and the Potency was “inactive”.
`CCN(C(=O)COC(=O)Cc1c(F)cccc1Cl)c1c(N)n(Cc2ccccc2)c(=O)[nH]c1=O` was tested, and the activity, negative = inhibition was 1.45% [at 12.7 µM].
For `COc1ccccc1CNC(=O)C(=O)NCC(c1cccs1)S(=O)(=O)c1cccs1` (stereo not drawn), the Potency was “inactive”.
With `Cc1ccn2c(=O)nc(SCC(=O)NCc3ccc(F)cc3)nc2c1` the Potency was “inactive”.
`Cc1ccc(OC(=O)CCC(=O)Nc2ccc(Br)cc2)cc1` was tested, and the Potency was “inactive”.
`CCOC(=O)C1(Cc2ccccc2C)CCCN(C(=O)CCc2c(C)noc2C)C1` (stereo not drawn) was tested, and the Potency was “inactive”.
In the case of `COc1ccc(CC(=O)Nc2sc(Cc3ccccc3)c(C)c2C(N)=O)cc1`, the Potency is reported as “inactive”.
In the case of `CCN(CC)C(=O)c1sc2nc(-c3ccccc3)ccc2c1N`, the Potency is reported as 17.8 µM (active).
`Cc1[nH]c2ccccc2c1C(=O)CN1CC(C)CC(C)C1` (stereo not drawn) was tested, and the Potency was “inactive”.
For `Cc1ccc(S(=O)(=O)N(CCCN(C)C)Cc2ccc3c(c2)OCO3)cc1`, the Potency was “inactive”.
With `COc1ccc(NC(=O)CN2CCCN(Cc3ccccc3)S2(=O)=O)cc1` the Potency was “inactive”.
In the case of `CCc1ccc(S(=O)(=O)NCC(O)COc2ccc(OC)cc2)cc1` (stereo not drawn), the Potency is reported as “inactive”.
